Experimental data from paper PMC5540273 (PLoS ONE, 2017).

Key:
Conditions in all cases: concentration: 1 μM,replicates: in singlicate; n = 1
[1] = test system: CSNK1G1
[2] = test system: CSNK1G2
[3] = test system: CSNK1G3
[4] = test system: CSNK2A1
[5] = test system: CSNK2A2
[6] = test system: T1, CTK
T1 construct: gene MATK

[7] = test system: DAPK1
[8] = test system: DAPK2
[9] = test system: DAPK3
[10] = test system: T2, DCAMKL1
T2 construct: gene DCLK1

[11] = test system: T3, DCAMKL2
T3 construct: gene DCLK2

[12] = test system: T4, DCAMKL3
T4 construct: gene DCLK3

[13] = test system: DDR1
[14] = test system: DDR2
[15] = test system: T5, DLK
T5 construct: gene MAP3K12

[16] = test system: T6, DMPK2
T6 construct: gene CDC42BPG

[17] = test system: DMPK
[18] = test system: T7, DRAK1
T7 construct: gene STK17A

[19] = test system: T8, DRAK2
T8 construct: gene STK17B

[20] = test system: DYRK1A
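Further: KINOMEscan kinase panel screen.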

SMILES	%Inh [1]	%Inh [2]	%Inh [3]	%Inh [4]	%Inh [5]	%Inh [6]	%Inh [7]	%Inh [8]	%Inh [9]	%Inh [10]	%Inh [11]	%Inh [12]	%Inh [13]	%Inh [14]	%Inh [15]	%Inh [16]	%Inh [17]	%Inh [18]	%Inh [19]	%Inh [20]
CCN1CCN(CCCC(=O)Nc2n[nH]c3nc(-c4ccc(O)cc4)c(Br)cc23)CC1 [SB-731579]	0%	0%	0%	0%	0%	34%	41%	31%	61%	0%	18%	99.1%	38%	41%	8%	0%	89%	44%	0%	38%
COc1cc(Nc2nccc(N3CCC(NC(=O)c4cccc(C#N)c4)C3)n2)cc(OC)c1OC (centres unmarked) [GSK1379751]	0%	0%	7%	0%	0%	0%	0%	0%	6%	5%	0%	0%	0%	24%	30%	1%	0%	20%	4%	0%
Cn1ccc2ncnc(Oc3ccc(NC(=O)Nc4cccc(C(F)(F)F)c4)c(F)c3)c21	9%	20%	0%	0%	0%	0%	1%	0%	13%	12%	18%	17%	96.9%	100%	0%	4%	0%	0%	24%	0%
O=C(Nc1cccc(C(F)(F)F)c1)c1cccc(Oc2ccc3nccn3n2)c1	1%	10%	1%	0%	0%	69%	0%	0%	0%	0%	6%	9%	97.1%	95.9%	0%	1%	13%	0%	0%	5%
Cl.Cl.NC[C@H](CC1CCCCC1)NC(=O)c1ccc(-c2ccnc3[nH]ccc23)s1 [GSK1581428]	29%	72%	64%	8%	0%	9%	49%	12%	32%	0%	17%	0%	0%	8%	85%	100%	99.7%	94.9%	0%	54%
Cn1ccc2ncnc(Oc3ccc(NC(=O)Nc4ccnc(C(F)(F)F)c4)c(Cl)c3)c21	0%	9%	0%	0%	10%	0%	7%	0%	0%	4%	0%	0%	100%	99.6%	0%	0%	0%	0%	3%	13%
CS(=O)c1ccc(-c2coc3ccc(-c4n[nH]c(=O)o4)cc23)cc1 (centres unmarked)	0%	20%	5%	100%	99.8%	0%	52%	67%	59%	3%	0%	0%	0%	15%	0%	0%	29%	61%	100%	66%
N#Cc1cccc(C(=O)NC2CCN(c3ccnc(Nc4ccc(F)cc4)n3)C2)c1 (centres unmarked) [GSK1379708]	0%	4%	6%	0%	0%	0%	0%	0%	11%	0%	9%	9%	0%	0%	35%	0%	0%	0%	4%	21%
Nc1nccc(-c2ccc3c(N)n[nH]c3c2)n1 [GSK1034945]	0%	0%	19%	41%	64%	0%	45%	0%	19%	12%	0%	36%	0%	0%	1%	2%	0%	98.1%	89%	99.6%
Cn1ccc2ncnc(Oc3ccc(NC(=O)Nc4cncc(C(F)(F)F)c4)c(Cl)c3)c21	0%	5%	0%	0%	0%	0%	0%	0%	0%	0%	0%	0%	100%	99.9%	0%	0%	0%	0%	0%	0%
